Laboratory results from PubChem BioAssay (NCI).
The panel holds about 83,000 compounds, 20% with a hit somewhere; the sample as a whole holds those more often.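 In brief: 96-well plates, 48 h treatment, single concentration, percent growth endpoint.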 Values without a mark were called inactive. Activity calls are given as the source filed them. How the source made its calls: active means growth percent below 10; inactive means the rest.

What was measured:
Test in all cases: NCI-60 one-dose screen, 48 h (100 = growth as untreated, 0 = no growth, -100 = all killed)
Conditions in all cases: 10 µM
DU-145 prostate = test system: DU-145 prostate
K-562 leukemia = test system: K-562 leukemia
MALME-3M melanoma = test system: MALME-3M melanoma
MDA-MB-231 breast = test system: MDA-MB-231 breast
RXF 393 renal = test system: RXF 393 renal
SF-268 CNS = test system: SF-268 CNS
SF-295 CNS = test system: SF-295 CNS
SF-539 CNS = test system: SF-539 CNS
UACC-257 melanoma = test system: UACC-257 melanoma
M14 melanoma = test system: M14 melanoma
HCT-15 colon = test system: HCT-15 colon
HT29 colon = test system: HT29 colon
SNB-75 CNS = test system: SNB-75 CNS
SNB-19 CNS = test system: SNB-19 CNS
U251 CNS = test system: U251 CNS
SK-MEL-5 melanoma = test system: SK-MEL-5 melanoma
LOX IMVI melanoma = test system: LOX IMVI melanoma
SK-MEL-28 melanoma = test system: SK-MEL-28 melanoma
PC-3 prostate = test system: PC-3 prostate
UACC-62 melanoma = test system: UACC-62 melanoma

SMILES | growth (DU-145 prostate) | growth (K-562 leukemia) | growth (MALME-3M melanoma) | growth (MDA-MB-231 breast) | growth (RXF 393 renal) | growth (SF-268 CNS) | growth (SF-295 CNS) [%] | growth (SF-539 CNS) | growth (UACC-257 melanoma) [%] | growth (M14 melanoma) [%] | growth (HCT-15 colon) | growth (HT29 colon) [%] | growth (SNB-75 CNS) | growth (SNB-19 CNS) | growth (U251 CNS) [%] | growth (SK-MEL-5 melanoma) | growth (LOX IMVI melanoma) | growth (SK-MEL-28 melanoma) | growth (PC-3 prostate) [%] | growth (UACC-62 melanoma)
N#Cc1c(-c2ccc(F)cc2)nc(SCc2ccc([N+](=O)[O-])cc2)nc1N1CCOCC1 | 73.3% | 76.9% | 42.8% | 47.1% | 9.79% (active) | 49.3% | 41.5 | 26.2% | 54.2 | 87.7 | 72.8% | 86.6 | 7.62% (active) | 46% | 55.3 | 61.9% | 84.7% | 82.1% | – | –
CC(=O)OC[C@@]1(C)C2CC[C@]3(C)C(CC=C4C5CC(C)(C)CC[C@]5(C(=O)Nc5ccccc5)CC[C@]43C)[C@@]2(C)C[C@@H](OC(C)=O)[C@@H]1OC(C)=O (stereo not given in full) | 44.9% | 12.7% | 54.3% | 60.6% | 64.2% | 52.5% | 19.9 | 41.6% | 18.5 | 50.9 | 25.1% | 28.5 | 58.4% | 39.9% | 39.9 | 2.74% (active) | – | 59.2% | 27.7 | 31%
N#Cc1c(NC(=O)c2ccc(C(F)(F)F)cc2)sc2c1CCC(O)=C2 | 38.5% | 8.86% (active) | 23.2% | 13.5% | 14.6% | 43.3% | 17.5 | 3.2% (active) | 36 | 13 | 9.23% (active) | 38.2 | -3.93% (active) | 55.9% | 28.2 | -28.8% (active) | 23.9% | 41.6% | 49.2 | –
O=C(O)CCCCCCCCCCN1C(=O)/C(=C/c2cnc(-c3ccccc3)s2)SC1=S | 80.4% | 23.6% | 103% | 100% | 116% | 112% | 83.3 | 110% | 101 | 101 | 80.7% | 126 | 124% | 100% | 59.5 | 93.1% | 32.1% | 97.4% | – | 76.4%
Nc1nnc(-c2c[nH]c3ccc(F)cc23)c(-c2c[nH]c3ncccc23)n1 | 82% | 31.9% | 71.6% | 39.1% | 82.8% | 80.2% | 36.6 | 30% | 105 | 63.5 | 69.3% | 59.5 | 29.1% | 33.9% | 37.6 | 63.7% | – | 71.3% | 67.5 | –
O=C1NC(=NC23CC4CC(CC(C4)C2)C3)N/C1=C\c1ccc2ncsc2c1 | 6.29% (active) | 10.5% | 2.66% (active) | -8.83% (active) | -63.6% (active) | -11.5% (active) | 13 | -23.9% (active) | 26.7 | 42 | -3.34% (active) | 13.6 | -44.1% (active) | 6.09% (active) | – | 2.01% (active) | 2.05% (active) | 0.351% (active) | 11.4 | 7.15% (active)
COc1cc(NC(=O)c2cc(-c3ccc(F)cc3F)ccc2O)cc(OC)c1OC | 34.3% | 14% | 17.4% | 47.5% | 75.9% | 25.9% | 65.5 | 50.8% | 55.3 | 55.8 | 41.1% | 110 | 40.9% | – | 32.6 | -15.7% (active) | 55.3% | 25% | 21.9 | 0.606% (active)
N#Cc1c(-c2ccc(F)cc2)nc(SCc2ccc(F)cc2)nc1N1CCOCC1 | 77.8% | 83.8% | 58.6% | 50.5% | 41.6% | 43.4% | 36.9 | 49% | 77.1 | 92.2 | 79.9% | 92.9 | -17.5% (active) | 43.7% | – | 74.3% | 76.4% | 85.8% | 71.6 | 69.3%
